# Data as given in PubChem BioAssay (EPA / NIEHS).
# Calls of active or inactive are those of the source. The calls were made as follows: active = hit-call score of the fitted dose curve at least 0.9, where 1 is the maximum; inactive = score below 0.9.
# Test system: TTR (gene 7276)
# Assay: CCTE_GLTED_hTTR_0.125uM: CCTE's human Transthyretin (hTTR) Inhibition Assay, with 0.125uM TTR, Great Lakes Toxicology and Ecology Division (GLTED) Lab (AID 2284431);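 also: hits lower the fluorescence signal relative to DMSO baseline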
# Outline: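 Activity is defined as decreased ANSA fluorescence (ex 380, em 475) from human transthyretin, 0.125uM, following 2-hour chemical exposure in a cell-free setup, with DMSO as baseline.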
row,Compound,AC50
1,Oc1ccccc1Cc1ccccc1O,3.62 µM (active)
2,CCCCCCCCCCCC(=O)N(C)CC(=O)O,21.4 µM (active)
3,O=S(=O)(O)c1ccc(N=Nc2c(O)ccc3ccccc23)cc1,0.258 µM (active)
4,Oc1ccc(-c2ccccc2)c(Cl)c1,0.0353 µM (active)
5,CCCCCCCOC(=O)c1ccc(O)cc1,1.42 µM (active)
6,CCCCCCCCCCCCc1ccc(O)cc1,1.62 µM (active)
7,COc1ccc(C(=O)c2ccccc2)c(O)c1,6.35 µM (active)
8,O=C(Oc1ccccc1)c1ccccc1O,4.91 µM (active)
9,CCCCCCOc1ccc(N)cc1,21.2 µM (active)
10,CC1=NN(c2ccc(S(=O)(=O)O)cc2)C(=O)C1N=Nc1ccccc1 (stereo unspecified),5.69 µM (active)
11,CCCCCC[C@@H](O)C/C=C\CCCCCCCC(=O)OCC(O)CO (stereo partly specified),13.5 µM (active)
12,O=C(OCCc1ccccc1)c1ccccc1,20.9 µM (active)
13,O=C(OCc1ccccc1)c1ccc(O)cc1,0.322 µM (active)
14,CC(C)(c1ccccc1)c1ccc(Nc2ccc(C(C)(C)c3ccccc3)cc2)cc1,20.2 µM (active)
15,COc1ccc(-c2coc3cc(O)cc(O)c3c2=O)cc1,0.335 µM (active)
16,Cc1ccc(C)c(OCCCC(C)(C)C(=O)O)c1,0.499 µM (active)
